Structures can show the parent of a compound that is named as a salt. ± gives the standard deviation.
Tested on: Jurkat
Experiment: mean cell size (FSC-A) relative to DMSO control (fraction of control); higher = larger cells
Settings: 48 h
Outline: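 Jurkat cells at 600 cells/µl were incubated for 1 h and then treated for 48h with the Enzo Screen-Well FDA Approved Drug Library v2.0 at 25µM, with DMSO at 0.9% (v/v) final. Compounds that reduced counts below 20% of controls were retested in 10-fold dilutions down to 25nM. Cell count and mean cell size, taken as forward scatter area, were measured by flow cytometry relative to solvent-only controls. Each plate carried 6-12 controls, and values are means of 3 biological replicates.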

Point of comparison: `c1ccc2c(c1)CCCC2C1=NCCN1` (stereo not drawn) [Tetrahydrozoline·HCl] (concentration: 25 µM), mean cell size 0.9443 ± 0.007. Against it:
- CN[C@@H]1[C@H](O)[C@H](NC)[C@H]2O[C@@]3(O)C(=O)C[C@@H](C)O[C@H]3O[C@@H]2[C@H]1O [Spectinomycin·HCl Pentahydrate] (concentration: 25 µM) — higher, 1.05 ± 0.014
- CN[C@H](CC(C)C)C(=O)N[C@H]1C(=O)N[C@@H](CC(N)=O)C(=O)N[C@H]2C(=O)N[C@H]3C(=O)N[C@H](C(=O)N[C@H](C(=O)O)c4cc(O)cc(O)c4-c4cc3ccc4O)[C@H](O)c3ccc(c(Cl)c3)Oc3cc2cc(c3O[C@@H]2O[C@H](CO)[C@@H](O)[C@H](O)[C@H]2O[C@H]2C[C@](C)(N)[C@H](O)[C@H](C)O2)Oc2ccc(cc2Cl)[C@H]1O [Vancomycin·HCl] (concentration: 25 µM) — higher, 1.02 ± 0.021
- Nc1c(CC(=O)O)cccc1C(=O)c1ccc(Br)cc1 [Bromfenac] (concentration: 25 µM) — within error, 0.938 ± 0.018
- CNCC[C@@H](Oc1ccccc1C)c1ccccc1 [Atomoxetine·HCl] (concentration: 25 µM) — within error, 0.996 ± 0.05
- CNCCC(Oc1ccc(C(F)(F)F)cc1)c1ccccc1 (stereo not drawn) [Fluoxetine·HCl] (concentration: 25 µM) — higher, 0.992 ± 0.039
- CN1CCC(=C2c3ccccc3CC(=O)c3sccc32)CC1 [Ketotifen Fumarate] (concentration: 25 µM) — within error, 0.96 ± 0.017
- CNCC[C@H](Oc1cccc2ccccc12)c1cccs1 [Duloxetine·HCl] (concentration: 25 µM) — higher, 1.02 ± 0.069

Reference: the supplement of paper PMC4709259
